Experimental data reported in the supplement of paper PMC3334620.
The full ranking holds about 33,000 sequences; the median of “E-score (-0.5 to 0.5)” is about -0.015, and the highest 2% start at about 0.3. Shown is part of a subset that was picked to be rich in the highest values.

What follows are sequences tested against T1, Abf1 (UniProt P14164) (assay: PBM E-score (8-mer binding enrichment) (E-score (-0.5 to 0.5)); higher = stronger / more preferred TF binding). Conditions: protein concentration: 200 nM; construct: GST-full length.
T1 sequence: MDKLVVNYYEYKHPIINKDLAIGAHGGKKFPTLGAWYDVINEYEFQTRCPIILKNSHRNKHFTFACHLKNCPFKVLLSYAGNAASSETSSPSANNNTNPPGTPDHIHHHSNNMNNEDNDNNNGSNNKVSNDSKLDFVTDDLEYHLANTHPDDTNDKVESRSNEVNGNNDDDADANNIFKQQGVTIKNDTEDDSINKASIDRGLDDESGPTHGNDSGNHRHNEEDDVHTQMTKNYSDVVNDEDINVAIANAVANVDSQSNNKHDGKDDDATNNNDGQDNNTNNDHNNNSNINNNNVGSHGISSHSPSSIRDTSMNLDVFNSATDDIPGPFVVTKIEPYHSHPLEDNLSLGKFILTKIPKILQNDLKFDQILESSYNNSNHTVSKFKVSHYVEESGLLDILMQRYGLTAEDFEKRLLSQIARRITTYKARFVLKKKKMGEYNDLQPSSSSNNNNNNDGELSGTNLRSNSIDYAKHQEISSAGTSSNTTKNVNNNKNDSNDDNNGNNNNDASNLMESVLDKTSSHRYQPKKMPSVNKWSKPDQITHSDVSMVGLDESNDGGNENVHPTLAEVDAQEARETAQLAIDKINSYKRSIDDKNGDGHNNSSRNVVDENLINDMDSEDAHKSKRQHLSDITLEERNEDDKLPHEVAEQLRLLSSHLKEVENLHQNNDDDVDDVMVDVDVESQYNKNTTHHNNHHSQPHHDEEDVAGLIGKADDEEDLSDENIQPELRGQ
Procedure: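 Universal 'all 10-mer' protein binding microarrays (Agilent AMADID 015681) probed with GST-tagged S. cerevisiae TFs (full-length or DBD) made by in vitro transcription/translation (PURExpress), about 100-200 nM. Bound TF was detected with fluorescent anti-GST. Each ungapped 8-mer (which stands for itself and its reverse complement) is scored by the PBM enrichment score (E-score), a modified Wilcoxon-Mann-Whitney statistic from -0.5 to +0.5, computed with the Universal PBM Analysis Suite. Scale: above 0.35 generally sequence-specific binding.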

| Sequence | PBM E-score |
| --- | --- |
| AGGCCGTG | 0.092 |
| TAGTGTGA | 0.137 |
| TCGTAAGA | 0.154 |
| GTACGACA | 0.36 |
| TATCGCGA | 0.34 |
| AATAAATA | 0.32 |
| CCAGGATA | 0.126 |
| ACGATAAC | 0.224 |
| AGACGATC | 0.113 |
| ATCGCCCC | -0.113 |
| GGATAATA | 0.173 |
| AACGACGT | 0.19 |
| GAAGAAAC | -0.133 |
| AAGCTAAC | 0.0254 |
| TATGCGGA | 0.0153 |
| ATGTACGA | 0.444 |
| GGAGTGAC | 0.333 |
| CATCACAA | 0.0688 |
| GATGACGA | 0.265 |
| AAATCGTC | 0.347 |
| CTGTACAA | 0.109 |
| CCGTCATA | 0.37 |
| GTTGGTCA | 0.221 |
| ACGTACAT | 0.244 |
| GACCGGCC | -0.229 |
| GTCGTAGA | 0.278 |

| Sequence | PBM E-score |
| --- | --- |
| ACGTATGC | 0.014 |
| CATAAGTC | -0.00466 |
| CATTACGA | 0.128 |
| ATAATAAA | 0.2 |
| AATGAACT | -0.177 |
| TCGAGCAA | 0.1 |
| AGACGGCT | -0.0258 |
| GCTTGCGA | 0.0664 |
| TGACATAA | 0.351 |
| TCATGACA | 0.323 |
| CACTAATA | 0.255 |
| CAGGATGA | 0.197 |
| CACACGAA | 0.341 |
| GACGAAGA | 0.253 |
| TATGATCA | 0.309 |
| GGACATCA | 0.215 |
| AAGAACAT | 0.157 |
| AGACGATA | 0.27 |
| ACGACCTG | 0.0542 |
| AGGGTGAA | -0.209 |
| TGATGAAA | 0.0461 |
| ACGAAACA | 0.245 |
| CTATCGTC | 0.252 |
| ATCGTCAG | 0.154 |
| GATACGGC | 0.199 |
| AATATCAA | 0.0238 |

| Sequence | PBM E-score |
| --- | --- |
| ACGACAAC | 0.265 |
| GGTACGAC | 0.185 |
| TCAAGAGA | 0.0894 |
| GGACGAGA | 0.145 |
| ATTTCTTA | 0.0563 |
| ATGATTGG | -0.094 |
| CAGTGAGA | 0.0837 |
| AATTAATA | 0.302 |
| CGTACATA | 0.364 |
| AGGATATC | 0.24 |
| CAAAATGA | 0.275 |
| CGCGTGAC | 0.303 |
| AAACCGAC | -0.0139 |
| CCGAACCG | -0.0651 |
| ATAACCAT | 0.0871 |
| AAGATGAC | 0.313 |
| GGACGGTA | 0.134 |
| ATAATAGC | 0.0936 |
| CGACAAAC | 0.167 |
| CGGCATAG | 0.0597 |
| AAGACGAA | 0.223 |
| AACGACAC | 0.238 |
| ATGATCAG | 0.269 |
| AGATCAAT | 0.12 |
| ACGTATGA | 0.332 |
| CCTTGGTC | -0.302 |

| Sequence | PBM E-score |
| --- | --- |
| CGTATCAC | 0.281 |
| CGGAGAAC | -0.184 |
| AACGACAA | 0.308 |
| GGTGACGA | 0.276 |
| GGGGACGA | 0.135 |
| GTACGTAC | -0.0114 |
| GCCACTTA | -0.0218 |
| ACCCTACA | -0.153 |
| CTGACGAA | 0.239 |
| CATCACTC | 0.385 |
| ATCATTCC | 0.25 |
| AACACTCG | -0.00319 |
| AGTCATTA | 0.037 |
| GCCGTATA | 0.379 |
| TCGTCGAA | 0.355 |
| CGACGTAC | 0.322 |
| CGTGTAAA | 0.314 |
| ACCGTGCA | 0.315 |
| AAACGATT | 0.292 |
| AAACGATA | 0.376 |
| CATCATGC | 0.128 |
| ATTGTCAG | 0.141 |
| AGCACTAA | 0.154 |
| AAGTGGCT | -0.149 |
